Bioassay records as filed in PubChem BioAssay.
Shown are actives, neighbours in structure and some others; about 1.3% of the full set was active somewhere.
Vif-APOBEC3F blk: inhibitors of Vif-A3F interaction; HeLa A3F-eYFP + Vif (tagged APOBEC3F with the HIV-1 protein that degrades it), YFP fluorescence increase; Potency, µM (titrated, usually from 46.1 µM), for inactives: at the top dose activity, negative = active; actives 0.2% (n = 390,000); also: potency is read from the fitted curve at half-maximal effect; % of control where 0% means no effect; nearly all actives have a fitted effect of over 65% in size
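HeLa cells stably expressing Vif plus C-terminally eYFP-tagged A3F were seeded, incubated overnight at 37 deg C, dosed with compound, incubated overnight again at 37 deg C. Yellow fluorescence (Ex 488/Em 500-530) reported blocked Vif-mediated A3F-eYFP degradation.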
GRP78 ERSR act: inducers of ER stress response in human glioma cells | Potency, µM, without a hit: at the highest dose activation, actives largely listed as activators | U87-MG GRP78 promoter luciferase reporter, 16 h | AID 602332 | actives 0.02% (n = 420,000); also: potency is read from the fitted curve at half-maximal effect; series mostly up to about 76 µM; % of control where 0% means no effect; nearly all actives have a fitted effect of over 35% in size
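Stably transfected U87-MG glioma cells carrying a GRP78-based luciferase sensor; 16 h compound incubation. Luminescence end-point read 10 min after Bright-Glo addition at room temperature.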
ALOX12 inh: blocks human arachidonate 12S-lipoxygenase; purified 12hLO, xylenol orange hydroperoxide absorbance; Potency, µM (top dose mostly 108 µM), without a hit: at the highest dose activity change, negative = inhibition, most hits filed as inhibitors; actives 1.1% (n = 580,000); AID 1671190; also: potency is read from the fitted curve at half-maximal effect; % is scaled to controls: 0 for no effect and ±100 for the full control effect
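Purified human 12hLO at 150 nM in 25 mM Hepes, 0.01% Triton X-100, pH 7.0, preincubated 15 min at room temperature with compound. Reaction started with 40 uM arachidonic acid, 30 min at room temperature. Hydroperoxide measured by Fe-xylenol orange, 573/405 nm absorbance ratio.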
Vif-A3G inh: inhibitors of Vif-APOBEC3G interaction; Potency, µM (top dose mostly 46.1 µM), without a hit: at the top dose activity, negative = active, most hits filed as inhibitors; Q9HC16; HeLa A3G-eYFP + Vif (tagged APOBEC3G with the HIV-1 protein that degrades it), YFP fluorescence, overnight; actives 0.076% (n = 410,000); also: potency is read from the fitted curve at half-maximal effect; % is scaled to controls: 0 for no effect and ±100 for the full control effect; nearly all actives have a fitted effect of over 60% in size
Target sequence (Q9HC16 whole entry, looked up): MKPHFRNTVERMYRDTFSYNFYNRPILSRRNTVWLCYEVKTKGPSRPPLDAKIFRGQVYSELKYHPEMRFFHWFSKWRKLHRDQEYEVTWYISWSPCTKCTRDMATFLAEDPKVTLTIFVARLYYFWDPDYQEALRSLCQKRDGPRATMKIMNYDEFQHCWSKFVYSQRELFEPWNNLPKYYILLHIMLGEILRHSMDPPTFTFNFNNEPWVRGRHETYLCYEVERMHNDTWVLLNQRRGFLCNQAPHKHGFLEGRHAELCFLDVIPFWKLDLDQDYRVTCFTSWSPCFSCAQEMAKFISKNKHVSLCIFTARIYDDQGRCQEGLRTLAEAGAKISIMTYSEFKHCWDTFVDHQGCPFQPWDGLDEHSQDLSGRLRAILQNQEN
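HeLa cells stably expressing Vif and C-terminally eYFP-tagged A3G, seeded overnight at 37 deg C, then exposed to compound by pintool overnight at 37 deg C. Rise in yellow fluorescence (Ex 488/Em 500-530, Acumen) marks blocked Vif-driven A3G degradation.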
TRPML1 ag: activates the human TRPML1 channel; TRPML1-expressing cells, Ca2+ dye fluorescence, FDSS; activation, % (no concentration beside the values); actives 0.12% (n = 410,000); AID 624414; in the data active = activation above about 50%; inconclusive = mostly about 30% to 49%; also: 0% is about no effect
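Tetracycline-induced TRPML1-DL cells are seeded and incubated overnight before loading with a no-wash Ca2+ dye and quencher. Agonist activity is taken from the 110 s fluorescence read following compound pin-transfer on an FDSS, before EC80 54-4 challenge.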
TRPML1 blocker: blocks the human TRPML1 channel; activity change, negative = inhibition, % (test concentration not listed); Q9GZU1; TRPML1-inducible cells, Ca2+ dye fluorescence, FDSS; stronger effect = lower value; inhibition of EC80 agonist-evoked calcium signal; actives 0.02% (n = 390,000); in the data active = activity change below about -50%; inconclusive = between about -30% and that limit;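 also: stimulus is agonist 54-4 at its EC80 concentration; % is scaled to controls: 0 for no effect and ±100 for the full control effect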
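TRPML1-DL cells, Tet-induced overnight (~16 h, 37 °C) at 1,500 cells/well, were loaded with Ca8 no-wash dye plus quencher for 45-90 min at room temperature. Compounds were pinned during FDSS kinetic reading; agonist 54-4 at EC80 (4 uM final) then added.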
Active calls of the source: *; i = inactive; ? = inconclusive; · = no result shown. Unless noted, calls follow the shape of the dose curve; as a rule, active = well fitted curve in the direction sought with a large enough effect; inconclusive = small, poorly fitted or top-dose-only effect, or another doubt; inactive = no such curve, though single readings can be large; an effect the other way counts as inactive or inconclusive.

SMILES	Vif-APOBEC3F blk	GRP78 ERSR act	ALOX12 inh	Vif-A3G inh	TRPML1 ag	TRPML1 blocker
CCc1c(C)sc(NC(=O)C(F)(F)C(F)(F)C(F)(F)C(F)(F)F)c1C#N	·	·	10µM*	·	·	·
CCc1ccccc1NC(=O)Cn1nc(C)c2ccccc21	·	·	38%	·	·	·
O=[N+]([O-])c1ccc(N/N=C/c2ccccc2O)cc1	-11%	5%	3%	-18%	0	-10
CCOC(=O)C(=CNNc1cccc(Cl)c1)C(=O)OCC	0%	-2%	13µM*	-13%	0	-4
C=C(C)CSC1=C(C#N)C(c2ccccc2Cl)CC(=O)N1 (stereo not drawn)	-1%	-8%	22µM*	-10%	0	-3
CCC(C)c1ccc(NC(=S)Nc2ccc(OC)cc2)cc1 (stereo not drawn)	?	3%	45µM*	-2%	0	-9
Cc1cc(C)cc(NC(=O)CNc2nc(Nc3ccccc3)nc(Nc3ccccc3)n2)c1	·	·	-10%	·	·	·
COC(=O)c1ccc(COC(=O)CCC(=O)c2ccc3c(c2)OCCCO3)cc1	·	·	-8%	·	·	·
CNC(=O)c1ccccc1NCC(=O)Nc1sc2c(c1C(=O)OC)CCCCC2	·	·	0%	·	·	·
O=C(NC1CC1)c1cccc(NC(=O)C2CCN(S(=O)(=O)c3ccc4c(c3)CCCC4)CC2)c1	·	·	-12%	·	·	·
S=C(Nc1ccccc1Oc1ccccc1)Nc1cccc(Cl)c1Cl	0%	-6%	35µM*	-7%	3	-25
CCC1(c2ccccc2)NC(=S)N(c2cccc(C)c2C)N1 (stereo not drawn)	-3%	3%	25µM*	3%	-1	-6
C=CCSC1=C(C#N)C(c2ccccc2Cl)CC(=O)N1 (stereo not drawn)	-3%	-2%	?	-1%	1	6
COc1cccc(Nc2nc(-c3ccc(CNC(C)=O)cc3)cs2)c1	·	·	16µM*	·	·	·
Cc1ccc(N=CC=C2OC(C)(C)C(C)(C)O2)cc1	-3%	?	35µM*	0%	1	37
O=C(NC1CCCCC1)N1Cc2[nH]cnc2C[C@H]1c1nc(-c2ccncc2)no1	·	·	13µM*	·	·	·
CN(C)/C=C/C(=O)c1ccc2noc(-c3cccc(F)c3)c2c1	-18%	2%	?	0%	1	3
CCOC(=O)c1c(-c2ccc(OC)cc2)csc1/N=C/C1=C(O)CCCC1=O	22µM*	-13%	-2%	22µM*	10	15
CC(C)=C1C(=O)NN(c2cccc(Cl)c2)C1=O	-15%	-2%	?	-1%	-1	-6
CC(C)c1ccc(CNc2nc(NCC3CC3)nc3ccsc23)cc1	·	-12%	50µM*	-10%	0	68
Cc1ccc(OCC(=O)Nc2ccc(N(C)C)cc2)cc1	4%	4%	?	1%	-1	10
Cc1ccc(-c2ccc(/C=C3\SC(N4CCOCC4)=NC3=O)o2)cc1	-11%	2%	35µM*	-1%	5	3
CC(C)C(=O)N1CCN(c2ccccc2NC(=S)NC(=O)c2cccs2)CC1	18%	-4%	?	-7%	0	14
CC(O)c1ccc(-c2ccc(CNC3CCCC3)o2)cc1 (stereo not drawn)	·	·	-35%	·	·	·
Cc1cc(C(=O)OC(C)C(=O)NC2CCCCC2C)c2ccccc2n1 (stereo not drawn)	-4%	-2%	1%	-5%	-1	8
SMILES	Vif-APOBEC3F blk	GRP78 ERSR act	ALOX12 inh	Vif-A3G inh	TRPML1 ag	TRPML1 blocker
O=C(O)CN1C(=O)/C(=C\c2cc([N+](=O)[O-])ccc2OCc2ccccc2Cl)SC1=S	17%	-3%	14µM*	5%	0	17
Cc1ccc(OC2(C(=O)N3CCCC3c3nccs3)CCNCC2)cc1 (stereo not drawn)	·	·	18µM*	·	·	·
O=C(O)c1ccc(C2CCCCC2)cc1	·	·	-13%	·	·	·
COc1ccccc1NC(=S)NC1CCC(CC2CCC(NC(=S)Nc3ccccc3OC)CC2)CC1 (stereo not drawn)	-10%	-4%	32µM*	-2%	1	-24
O=C1NC(=S)S/C1=C/c1ccc(N2CCOCC2)o1	i	-1%	·	11µM*	28	-3
Cc1cc(C)c2cc(CN(Cc3nnnn3C3CCCCC3)CC3CCCO3)c(=O)[nH]c2c1 (stereo not drawn)	2%	-2%	11µM*	-2%	1	-4
COc1ccc(-c2ccc3c(c2)S(=O)(=O)c2cccc(C(=O)NCCOc4ccccc4)c2C3=O)cc1OC	?	-4%	·	11µM*	-1	-3
CC(=O)c1cccc(NC(=S)NCCc2ccc(Cl)cc2)c1	-2%	-1%	?	1%	-1	12
COc1ccc(NC(=O)c2cc(-c3ccccc3O)on2)cc1OC	·	·	0.63µM*	·	·	·
Brc1ccc(-c2noc(CCc3nc4ccccc4[nH]3)n2)cc1	·	·	2%	·	·	·
O=C(NCCCOC1CCCCC1)c1cc(=O)c2ccccc2o1	·	·	-12%	·	·	·
O=[N+]([O-])c1ccc(N/N=C\c2cccn2-c2ccccc2)nc1	?	-8%	-4%	11µM*	10	5
COC(=O)CCOc1ccc(S(=O)(=O)Nc2ccc(F)cc2F)cc1	·	·	-4%	·	·	·
CSc1cccc(NC(=O)/C=C/c2ccc(F)cc2)c1	·	·	-27%	·	·	·
COc1ccc(NC(=O)CSc2nc3c(oc4ccccc43)c(=O)n2Cc2ccco2)cc1Cl	8.9µM*	-2%	?	?	2	19
CCOC(=O)c1c(NC(=O)C(=O)NCc2ccncc2)sc2c1CC(C)(C)OC2	·	·	44%	·	·	·
COC(=O)C(C)Sc1n[nH]c(=S)s1 (stereo not drawn)	-8%	5%	?	-3%	0	-19
Cc1cccc(CN2CCN(C(=O)c3cccc4ccccc34)CC2)c1	1%	-3%	?	-1%	-1	7
CC(=O)c1ccc(NC(=O)c2cnn(-c3cccc(C)c3)c2-n2cccc2)cc1	·	·	-18%	·	·	·
Cc1nc2ccc(S(=O)(=O)CCC(=O)Nc3ccc(F)cc3C)cc2s1	1%	-4%	22µM*	0%	0	23
N#Cc1ccc(COC(=O)c2cccnc2N2CCOCC2)cc1	·	·	0%	·	·	·
O=C1S/C(=C\C=C\c2ccco2)C(=O)N1c1ccc(O)cc1	0%	8%	40µM*	?	1	4
OCCN(CC#CCC(O)(c1ccccc1)C1CCCC1)CCO (stereo not drawn)	5%	-3%	-7%	2%	0	5
